Reference: PubChem BioAssay
Calls of active or inactive are those of the source.

Experiments:
[1] = tested on: Human papillomavirus type 1a protein E7 (residues 44-93); experiment: HPV1a E7 fragment binders on microarrays, primary screen, biochemical, small-molecule microarray, residues 44-93, 635 nm fluorescence (AID 1108); conditions: small-molecule microarray binding, fluorescence 635 nm; higher = more signal;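 also: E7 fragment applied at 1 µg/mL in TBST for 1 h at 4 C; score combines spot fluorescence with its signal to noise ratio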
[2] = modulators of HCV replicon luciferase signal, primary screen, HCV replication inhibitor project, Huh7 cells, luciferase reporter (AID 1109); conditions: 48 h, higher = more signal;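 also: huh7 hepatoma cells harbouring a luciferase neomycin HCV replicon reporter; luciferase luminescence as measure of HCV replicon replication; test concentration not given here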
[3] = biological target: Left-right determination factor 2 (Homo sapiens) (UniProt O00292); experiment: LEFTY2 binders on small-molecule microarrays, primary screen, biochemical, small-molecule microarray, 635 nm fluorescence scan (AID 1110); conditions: LEFTY2 binding, higher = more signal
[4] = biological target: Calmodulin-1 (Homo sapiens) (UniProt P0DP23); experiment: CALM1 binders on microarrays, EGTA buffer, profiling panel, biochemical, small-molecule microarray, Cy5-labelled CALM1 (AID 1111); conditions: Cy5-CALM1 binding fluorescence, higher = more signal;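 also: labelled calmodulin applied in Tris saline Tween buffer holding calcium plus EGTA and DTT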
[5] = biological target: Calmodulin-1 (Homo sapiens) (UniProt P0DP23); experiment: calcium-bound CALM1 binders on microarrays, profiling panel, artefact control for SMM control-protein annotation, biochemical, small-molecule microarray, Cy5-labelled CALM1, plus calcium (AID 1112); conditions: Cy5-CALM1 binding fluorescence, higher = more signal;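 also: score merges spot fluorescence with signal to noise from triplicate slides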
[6] = small-molecule microarray binders of probe aWnt5a, primary screen, biochemical, biotinylated probe, 635/667 nm fluorescence (AID 1113); conditions: higher = more signal;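 also: score merges 667 nm fluorescence intensity with signal-to-noise per printed feature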
[7] = small-molecule microarray binders of probe aShh, primary screen, biochemical, biotinylated probe, 635/667 nm fluorescence (AID 1114); conditions: higher = more signal;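 also: probe is biotin-labelled aShh protein from a stem cell growth factor screen; measures binding of labelled protein to compounds printed on the slide; score merges feature fluorescence at 667 nm with signal-to-noise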
[8] = small-molecule microarray binders of probe aNog, primary screen, biochemical, biotinylated probe, 635/667 nm fluorescence (AID 1115); conditions: higher = more signal;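 also: probe is biotinylated aNog protein used at 0.15 µg/mL for 1 h at 4 C; z-score combines 667 nm fluorescence of each spot with its signal to noise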
[9] = biological target: Torsin-1A-interacting protein 1 (Homo sapiens) (UniProt Q5JTV8); experiment: LAP1 binders from COS7 cell lysate, primary screen, small-molecule microarray, 635/667 nm fluorescence (AID 1116); conditions: COS7-hLAP1 lysate binding, 635 nm fluorescence, higher = more signal
[10] = biological target: Alpha-bungarotoxin (Bungarus multicinctus) (UniProt P60615); experiment: alpha-bungarotoxin binders on microarray, profiling panel, artefact control for SMM control protein annotation, biochemical, small-molecule microarray, Alexa647 label, 635/667 nm fluorescence (AID 1117); conditions: alpha-BTX-A647 binding fluorescence, higher = more signal
[11] = biological target: Albumin (Bos taurus) (UniProt P02769); experiment: bovine serum albumin binders on microarray, profiling panel, artefact control for SMM control protein annotation, biochemical, small-molecule microarray, Alexa647 label, 635/667 nm fluorescence (AID 1118); conditions: BSA-A647 binding, fluorescence 635 nm, higher = more signal;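 also: score merges 667 nm emission intensity and signal-to-noise per printed compound spot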
[12] = small-molecule microarray binders of probe aXIP, primary screen, biochemical, NeuroSMM set, 635/667 nm fluorescence (AID 1119); conditions: higher = more signal, called active from +8 up or from −8 down;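 also: probe is the protein aXip251-270 applied at 1 µg/mL to compound-printed slides; binding of probe to printed compounds measured as 667 nm fluorescence plus signal to noise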
[13] = small-molecule binders of probe aNOTCH3, primary screen, biochemical, small-molecule microarray, 635/667 nm fluorescence (AID 1120); conditions: higher = more signal;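 also: probe is a biotin-tagged antibody raised against NOTCH3 rather than NOTCH3 protein; score merges spot fluorescence near 667 nm with spot signal to noise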
[14] = small-molecule binders of probe aNOTCH2, primary screen, biochemical, small-molecule microarray, 635/667 nm fluorescence (AID 1121); conditions: higher = more signal;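 also: score merges feature fluorescence read at 667 nm with its signal to noise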
[15] = biological target: Carbonic anhydrase 2 (Homo sapiens) (UniProt P00918); experiment: CAII small-molecule binders, profiling panel, biochemical, small-molecule microarray, Alexa647-labelled CAII (AID 1122); conditions: CAII-A647 binding fluorescence, higher = more signal
[16] = COS7 lysate on small-molecule microarray, probe aHis, 635 nm (AID 1123); conditions: COS7 cell lysate, fluorescence, higher = more signal;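 also: z-score combines 667nm fluorescence intensity with signal-to-noise per printed compound spot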
[17] = compound binding in COS7 lysate, probe aLAP1, primary screen, cell lysate, small-molecule microarray (AID 1124); conditions: probe aLAP1, fluorescence, higher = more signal;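 also: lysate comes from COS7 cells expressing LAP1 and is applied at 0.3 µg/mL; score merges spot fluorescence near 667 nm with signal-to-noise over triplicate slides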
[18] = tested on: Sam68 (KHDRBS1); experiment: Sam68 small-molecule binders, primary screen, biochemical, small-molecule microarray, 635 nm fluorescence (AID 1125); conditions: small-molecule microarray binding, higher = more signal;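 also: score merges 667 nm channel intensity with signal to noise over triplicate slides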
[19] = tested on: Chordin-like protein 2 (CHRDL2); experiment: CHRDL2 small-molecule binders, primary screen, biochemical, small-molecule microarray, 635 nm fluorescence (AID 1126); conditions: small-molecule microarray binding, fluorescence 635 nm; higher = more signal;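 also: printed compound slides probed with Chrdl2 protein at 4 µg/mL for 1 h at 4 C; score merges 667 nm emission intensity with signal to noise over three replicate slides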
[20] = biological target: Concanavalin-A (Canavalia ensiformis) (UniProt P02866); experiment: ConA small-molecule binders, primary screen, artefact control for SMM control protein annotation, biochemical, small-molecule microarray, Alexa647 label, 635 nm (AID 1127); conditions: ConA-A647 binding fluorescence, higher = more signal;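 also: z combines 667 nm emission intensity with signal-to-noise across three replicate slides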
Chain of Concanavalin-A (Canavalia ensiformis) (P02866 whole entry, looked up): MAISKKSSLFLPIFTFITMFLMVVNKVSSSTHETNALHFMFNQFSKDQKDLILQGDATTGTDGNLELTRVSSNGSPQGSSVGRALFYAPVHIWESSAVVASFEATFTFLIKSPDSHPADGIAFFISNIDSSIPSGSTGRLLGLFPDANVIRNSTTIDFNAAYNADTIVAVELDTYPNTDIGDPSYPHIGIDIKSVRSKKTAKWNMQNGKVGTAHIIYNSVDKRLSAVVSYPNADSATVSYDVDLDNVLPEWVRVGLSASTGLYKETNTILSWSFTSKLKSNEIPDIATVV

Chain of Albumin (Bos taurus) (P02769 whole entry, looked up): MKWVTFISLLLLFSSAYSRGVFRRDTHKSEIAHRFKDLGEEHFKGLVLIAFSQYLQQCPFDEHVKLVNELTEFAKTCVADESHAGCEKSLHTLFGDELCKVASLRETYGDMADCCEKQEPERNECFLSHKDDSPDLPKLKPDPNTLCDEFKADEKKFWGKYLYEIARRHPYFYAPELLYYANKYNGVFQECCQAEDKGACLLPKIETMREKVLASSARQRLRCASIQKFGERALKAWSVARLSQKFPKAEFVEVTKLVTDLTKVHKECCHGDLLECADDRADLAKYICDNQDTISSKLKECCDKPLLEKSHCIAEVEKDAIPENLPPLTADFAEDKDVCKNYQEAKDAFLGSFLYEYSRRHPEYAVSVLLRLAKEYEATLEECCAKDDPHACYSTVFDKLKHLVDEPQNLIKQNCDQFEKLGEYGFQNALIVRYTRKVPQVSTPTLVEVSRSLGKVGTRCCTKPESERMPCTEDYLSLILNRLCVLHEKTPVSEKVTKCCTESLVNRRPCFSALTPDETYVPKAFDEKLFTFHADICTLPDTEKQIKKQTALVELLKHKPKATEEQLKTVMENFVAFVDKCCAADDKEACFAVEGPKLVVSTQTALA
Chain of Alpha-bungarotoxin (Bungarus multicinctus) (P60615 whole entry, looked up): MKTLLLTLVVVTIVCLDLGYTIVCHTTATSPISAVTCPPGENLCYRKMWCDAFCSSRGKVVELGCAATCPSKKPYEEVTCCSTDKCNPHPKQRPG
Chain of Left-right determination factor 2 (Homo sapiens) (O00292 whole entry, looked up): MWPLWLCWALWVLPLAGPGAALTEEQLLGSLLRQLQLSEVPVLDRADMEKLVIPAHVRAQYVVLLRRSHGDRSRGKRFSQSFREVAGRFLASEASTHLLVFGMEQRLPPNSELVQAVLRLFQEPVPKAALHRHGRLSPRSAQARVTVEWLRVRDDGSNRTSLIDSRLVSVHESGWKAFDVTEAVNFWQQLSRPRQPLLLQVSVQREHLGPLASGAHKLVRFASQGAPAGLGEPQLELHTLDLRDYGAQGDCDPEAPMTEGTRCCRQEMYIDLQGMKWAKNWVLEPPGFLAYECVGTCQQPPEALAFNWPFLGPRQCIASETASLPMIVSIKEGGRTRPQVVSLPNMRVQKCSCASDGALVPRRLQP
Chain of Torsin-1A-interacting protein 1 (Homo sapiens) (Q5JTV8 whole entry, looked up): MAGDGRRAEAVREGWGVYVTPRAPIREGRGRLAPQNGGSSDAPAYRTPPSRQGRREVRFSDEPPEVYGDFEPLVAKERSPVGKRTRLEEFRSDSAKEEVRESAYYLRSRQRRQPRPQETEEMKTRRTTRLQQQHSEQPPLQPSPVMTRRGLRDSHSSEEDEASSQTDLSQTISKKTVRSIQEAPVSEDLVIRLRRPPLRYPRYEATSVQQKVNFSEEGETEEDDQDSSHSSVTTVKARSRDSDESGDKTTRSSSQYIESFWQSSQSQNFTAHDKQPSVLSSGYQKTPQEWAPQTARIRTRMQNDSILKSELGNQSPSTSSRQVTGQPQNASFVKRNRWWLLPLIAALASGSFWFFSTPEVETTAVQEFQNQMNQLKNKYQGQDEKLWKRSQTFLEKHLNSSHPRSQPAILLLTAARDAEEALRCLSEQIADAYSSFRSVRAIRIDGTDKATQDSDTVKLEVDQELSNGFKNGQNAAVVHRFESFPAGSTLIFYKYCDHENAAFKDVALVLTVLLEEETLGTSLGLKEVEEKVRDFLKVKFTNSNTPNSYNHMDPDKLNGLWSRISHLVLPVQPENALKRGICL

| Structure (SMILES) | composite z-score [1] | z-score [2] | composite z-score [3] | composite z-score [4] | composite z-score [5] | composite z-score [6] | composite z-score [7] | composite z-score [8] | composite z-score [9] | composite z-score [10] | composite z-score [11] | composite Z-score [12] | composite z-score [13] | composite z-score [14] | composite z-score [15] | composite z-score [16] | composite z-score [17] | composite z-score [18] | composite z-score [19] | composite z-score [20] |
| --- | --- | --- | --- | --- | --- | --- | --- | --- | --- | --- | --- | --- | --- | --- | --- | --- | --- | --- | --- | --- |
| COCCOC(=O)N1C(=O)[C@@]2(c3cc(C#CCC(C(=O)OC)C(=O)OC)ccc31)[C@H](c1ccc(OCCO)cc1)N1[C@H](c3ccccc3)[C@H](c3ccccc3)OC(=O)[C@H]1[C@@H]2C(=O)N1CCN(c2ncccn2)CC1 | 1.17 | -1.46 | 0.603 | 1.41 | 0.377 | -0.0236 | 0.184 | 0.363 | 1.33 | 1.85 | 0.758 | -0.341 (inactive) | 0.196 | -0.14 | 0.35 | 2.33 | 0.265 | 1.29 | 0.293 | 1.1 |
| CC(C)N1CC=CC23O[C@@H]4C=CCOC(=O)[C@@H]4[C@H]2C(=O)N(C(C)CO)[C@@H]3C1=O (stereo not given in full) | -0.913 | 0.187 | -1.76 | -0.0212 | -0.123 | -0.196 | 0.0278 | 0.141 | -0.606 | -0.127 | -0.385 | 0.365 (inactive) | -0.149 | -0.0891 | 0.406 | 0.0561 | 1.06 | -0.876 | -1.03 | 0.261 |
| Cc1c(NC(=O)/C(C#N)=C/C=C/c2ccc(N(C)C)cc2)c(=O)n(-c2ccccc2)n1C | 0.55 | -0.754 | 0.431 | 0.824 | -0.224 | 0.19 | 0.173 | 0.432 | 1.69 | 1.04 | 0.376 | 1.02 (inactive) | 0.308 | 0.292 | 0.456 | 2.54 | -0.154 | 1.22 | 0.568 | 1.1 |
| CCCC[C@@H]1C[C@H]1[C@@H](NC(=O)c1cccnc1)c1ccc(-c2ccccc2)cc1 | -0.447 | -1.95 | -1.99 | -0.297 | 0.742 | -0.141 | 2.01 | -0.744 | -1.2 | -0.556 | -0.294 | -0.0683 (inactive) | -0.306 | -0.174 | -0.357 | 0.208 | -0.193 | -0.0982 | -1.56 | -0.633 |
| CCOC(=O)C1=CC[C@@H](c2ccccc2)N(S(=O)(=O)c2ccc(C)cc2)C1 | 0.493 | -2.23 | -0.0161 | -0.11 | -0.374 | -0.0459 | 0.485 | 0.005 | 0.127 | 0.329 | 0.425 | -0.0056 (inactive) | 0.283 | -0.0176 | 0.38 | 0.522 | 0.786 | 0.143 | 0.565 | -0.264 |
| O=C1c2ccccc2[C@](Cc2ccccc2I)(C(=O)NCc2ccccc2)[C@H](c2ccc(CO)cc2)N1C1CCCCC1 | 1.4 | -1.93 | 0.835 | 1.28 | 1.08 | -0.0691 | 0.217 | 0.347 | 0.616 | 0.705 | 0.861 | 0.534 (inactive) | 0.16 | -0.0997 | 0.601 | 1.21 | 0.576 | 1.12 | 0.271 | 1.23 |
| C=C(CCCC)C(=O)CC[C@@H](OC(=O)c1ccccc1-c1ccccc1C(=O)O)c1cccc(OCCO)c1 | 0.834 | -4.38 | 0.373 | -0.826 | -0.973 | -0.148 | -0.0709 | 0.468 | 2.19 | -0.14 | -0.658 | -0.263 (inactive) | -0.15 | -0.154 | 0.728 | 0.361 | 0.742 | 0.986 | 1.22 | -0.5 |
| [N-]=[N+]=NCc1ccccc1C[C@]1(C(=O)NCC(O)CO)N=C(c2ccc(OCCCO)cc2)O[C@H]1c1ccccc1CN=[N+]=[N-] (stereo not given in full) | 1.47 | -2.88 | -0.353 | 1.42 | 0.786 | 0.115 | 0.541 | 0.721 | 2.41 | 1.21 | 0.801 | 0.496 (inactive) | 0.303 | -0.108 | 0.404 | 3.05 | 0.137 | 1.12 | -0.86 | 1.11 |
| C=CCOC(=O)[C@@H]1[C@H]2C(=O)O[C@H](c3ccccc3)[C@H](c3ccccc3)N2[C@H](c2ccc(OCCOC(=O)[C@H]3C[C@H]4C(=O)N[C@@H](CCCCNC(C)=O)C(=O)N4[C@H]3c3cccc(OCCO)c3)cc2)[C@@]12C(=O)Nc1ccc(I)cc12 | 0.721 | -1.03 | 0.642 | 0.277 | -0.759 | -0.096 | 0.0725 | -0.0317 | 0.97 | 1.54 | -1.29 | 0.783 (inactive) | -0.016 | -0.12 | 0.336 | 1.13 | 0.583 | 1.31 | 1.06 | 1.15 |
| C=C(CCCC)C(=O)CC[C@@H](OC(=O)c1cccnc1)c1ccccc1OCCO | -0.266 | -3.05 | -0.0055 | -1.11 | -1.07 | -0.091 | -0.138 | -0.117 | 0.684 | 0.583 | -0.326 | 0.589 (inactive) | 0.1 | -0.0804 | 0.406 | -0.256 | 0.377 | 0.44 | 0.515 | -1.51 |
| [N-]=[N+]=NCc1ccccc1[C@H]1OC(c2ccc(OCCCO)cc2)=N[C@@]1(CCS(=O)(=O)c1ccccc1)C(N)=O | 1.11 | -0.281 | 0.264 | 0.145 | 0.257 | -0.096 | 0.265 | 1.4 | 1.47 | 2.43 | 0.736 | 0.0553 (inactive) | 0.302 | 0.123 | 0.878 | 3.31 | 1.71 | 1.3 | -0.0208 | 1.2 |
